HIF act: HIF pathway transcriptional activation | U2OS HRE-luciferase reporter, luminescence; normalized: DMSO 0%, desferrioxamine 100% | activation, % at 7.5 µM (by protocol) | actives 0.32% (n = 300,000) | AID 1910;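 active means mean activation of at least 10% of the iron chelator positive control signal, with at least half of replicates also reaching 10%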
ALR H2O2 inh: blocks human ALR sulfhydryl oxidase activity; P55789; purified ALR, DTT oxidation, H2O2 HRP-luminol luminescence; inhibition, % (test concentration not listed); actives 3.8% (n = 290,000);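 active means mean replicate inhibition above about 79%, with every replicate also reaching it, limit read from the data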
Target sequence (P55789 whole entry, looked up): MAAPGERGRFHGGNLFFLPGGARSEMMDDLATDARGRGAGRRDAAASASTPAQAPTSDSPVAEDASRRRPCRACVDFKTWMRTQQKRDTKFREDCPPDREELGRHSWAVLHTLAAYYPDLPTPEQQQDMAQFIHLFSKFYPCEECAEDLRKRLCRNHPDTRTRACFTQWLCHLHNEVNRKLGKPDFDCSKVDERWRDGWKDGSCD
Mot1-301 SUMO: SUMOylation pathway inhibition by Mot1-301 growth rescue. S. cerevisiae Mot1-301 growth rescue, ATP luminescence, 38.5C; percent above DMSO median, 100 means doubled. growth rescue, % at 18.8 µM. actives 1% (n = 320,000);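 active means every valid replicate shows activation above 250% relative to neutral control wells; inactive means the rest, any valid replicate at or below 250%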
AI-2 QS mod: modulators of Vibrio harveyi AI-2 quorum sensing system | Vibrio harveyi JMH597 AI-2 luminescence/OD600 ratio, 9 h; stronger effect = lower value; strain lacks LuxN and CqsS sensors; 0 = neutral-control median | activity change, % at 7.5 µM | actives 0.4% (n = 300,000) | AID 2094; in the data active means activity change below about -75%, passing the limit was not always enough;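 further: luminescence divided by OD600 gain over 9 h not by final OD600 alone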
Large screens that a line does not name were inactive. Rows were chosen to be rich in hits. Some 4.8% of all compounds tested hit in one or more screens of this group.

CC(/C=C/c1ccc(N(C)C)cc1)=N\N=C(/N)SC1CC(=O)N(c2ccc(C(=O)O)cc2)C1=O (configuration not stated)	ALR H2O2 inh 100
CCN(CC)C(=O)Cn1cc(C(=O)C(=O)Nc2ccc3c(c2)OCCO3)c2ccccc21	none
CN(C)c1ccc(N/C=C/C(=O)C(C)(C)C)cc1	ALR H2O2 inh 99
Cc1ccc(CNC(=O)C2CCCN(c3cnccn3)C2)cc1 (configuration not stated)	none
CCCn1c(NC(=O)CN2C(=O)NC3(CCCCC3)C2=O)nc2ccccc21	none
NC(=O)C1CCN(C(=O)c2ccc3c(=O)n(Cc4ccco4)c(SCc4ccc([N+](=O)[O-])cc4)nc3c2)CC1	none
COC(=O)[C@H](Cc1ccccc1)NC(=O)NCCc1ccc(OC)cc1	none (no result: ALR H2O2 inh)
CC(=O)N1CCN(c2ccc(NCc3ccc(-c4ccc(Br)cc4)o3)cc2)CC1	none (no result: HIF act, AI-2 QS mod)
COc1ccc(-c2nc(CS(=O)CC(=O)N3CCCC3)c(C)o2)cc1 (configuration not stated)	ALR H2O2 inh 99
CN(C)S(=O)(=O)c1ccc(Cl)c(C(=O)NC2=NCCS2)c1	none
Cc1ccc(C(=O)N=c2sccn2C)o1	none
CC(=O)O[C@H]1[C@H](C)OC=C[C@@H]1OC(C)=O	none
COc1cc(/C=N/NC(=O)C(=O)N2CCCC2)ccc1O	none (no result: HIF act, ALR H2O2 inh)
CCC(C)n1c(SCC(=O)NC2CCS(=O)(=O)C2)nc2ccccc2c1=O (configuration not stated)	none
Cc1cc(N2C(=O)C(O)=C(C(=O)c3cc4ccccc4o3)C2c2cccc(Br)c2)no1 (configuration not stated)	ALR H2O2 inh 97.6
COc1cc(CNc2ccc(N3CCCC3)cc2)ccc1OCc1ccccc1	none (no result: HIF act, ALR H2O2 inh, AI-2 QS mod)
COc1ccc(N2CCN(Cc3nc(N)nc(N4CCCc5ccccc54)n3)CC2)cc1	ALR H2O2 inh 86.8
CCOC(=O)N1CCN(C(=O)CSCc2nc(-c3ccccc3C)oc2C)CC1	ALR H2O2 inh 99
Cc1c(C(=O)NCCNc2ncc(C(F)(F)F)cc2Cl)cccc1[N+](=O)[O-]	none (no result: ALR H2O2 inh)
O=C(N/N=C/c1ccc2c(c1)OCO2)C(=O)Nc1cccc(Cl)c1	none (no result: ALR H2O2 inh)
O=C(O)Cc1ccc(O)c(F)c1	none (no result: ALR H2O2 inh)
Cc1ccc(S(=O)(=O)N(Cc2ccccc2)c2ccccc2C(=O)N2CCCCC2)cc1	none (no result: ALR H2O2 inh)
Cc1cc(C(=O)O)oc(=O)c1	HIF act 219
CCCCc1nnc(NC(=O)C2CC(=O)N(Cc3ccccc3)C2)s1 (configuration not stated)	none
O=C(O)CCSCC(=O)c1ccc2c(c1)OCCO2	ALR H2O2 inh 98 (no result: Mot1-301 SUMO)
O=S(=O)(c1cc(Cl)ccc1Cl)N1CCN2CCCC2C1 (configuration not stated)	none
CC(=O)N1CCN(c2ccc(NCc3ccc(Br)o3)cc2)CC1	ALR H2O2 inh 99 (no result: HIF act, AI-2 QS mod)
Cc1ccc(C)c(CNc2ccc(S(=O)(=O)N3CCCCC3)cc2)c1	none (no result: HIF act, AI-2 QS mod)
CCOc1ccc2[nH]c3nc(SCC(=O)NCC4CCCO4)nnc3c2c1 (configuration not stated)	none
C=CCn1c(=O)c2ccccc2n2c(SCc3csc(-c4ccccc4)n3)nnc12	ALR H2O2 inh 99 (no result: Mot1-301 SUMO)
O=C(O)c1cc(=O)c2ccccc2o1	none
CC1CCCN(S(=O)(=O)c2ccc(C(=O)Nc3nnc(C4=COCCO4)o3)cc2)C1 (configuration not stated)	ALR H2O2 inh 98
Cc1ccccc1OC(=O)n1c(=S)oc2cc(Cl)ccc21	ALR H2O2 inh 83.1
CCc1cccc(CC)c1NC(=O)CN1CCc2cc(OC)c(OC)cc2C1	none
CCc1ccc(C(=O)Nc2cc(S(=O)(=O)N3CCOCC3)ccc2N2CCOCC2)cc1	none (no result: HIF act, AI-2 QS mod)
CCN(CC)c1ccc(-n2c(O)c(C=C3N=c4ccccc4=N3)sc2=S)cc1	none
COc1ccc(S(=O)(=O)Nc2ccccc2)cc1	none
CC(=O)N1CCN=C1SCc1ccc(C)cc1	ALR H2O2 inh 95 (no result: HIF act)
COC(=O)/C=C/c1ccc(OC(=O)OC)c(OC(=O)OC)c1	ALR H2O2 inh 98.0
COC(=O)/C=C1/S/C(=N/NC(=O)c2ccc(OC)cc2)NC1=O	none
NNS(=O)(=O)c1ccc(Sc2ccccn2)c([N+](=O)[O-])c1	none
Cc1ccc(-c2nc(CSc3nc4ccccc4c(=O)n3CCO)cs2)cc1	ALR H2O2 inh 98
CN(C)S(=O)(=O)c1ccc(C(=O)N2CCN=C2SCc2ccccc2)cc1	none
COc1ccc(OC)c(NCc2nnc(-c3ccccc3)o2)c1	ALR H2O2 inh 99.0
O=C(O)c1ccc(-n2c(O)c(C=C3N=c4ccccc4=N3)sc2=S)cc1	ALR H2O2 inh 99
O=C(CSc1nnc(CNC(=O)c2ccccc2)o1)Nc1ccc2c(c1)OCCO2	ALR H2O2 inh 98
O=C1CC(c2ccccc2)CC(O)=C1C=Nc1ccc(Cl)cc1 (configuration not stated)	none
CCS(=O)(=O)N1CCN=C1SCc1cccnc1	ALR H2O2 inh 98
Cc1cc(N=Nc2ccccc2)c(NCC(O)C(O)C(O)CO)cc1C (configuration not stated)	ALR H2O2 inh 98 (no result: Mot1-301 SUMO)
CS(=O)(=O)N1CCN(c2nc3ccccc3s2)CC1	none
O=S(=O)(c1cccs1)N1CCN(c2ncccn2)CC1	Mot1-301 SUMO active
CC(C)N(C(=O)Cn1c(SCC(=O)NCc2ccc3c(c2)OCO3)nc2ccccc21)C(C)C	Mot1-301 SUMO 307
CCn1c(C)nnc1SCC(=O)Nc1ccc(N2CCOCC2)cc1	ALR H2O2 inh 88
COc1ccc(/C=C(\NC(=O)c2ccco2)C(=O)NC(Cc2ccccc2)C(=O)O)cc1 (configuration not stated)	none
Cc1noc(C)c1NC(=O)N(C)C[C@H]1Oc2ccc(NC(=O)Cn3cnnn3)cc2C(=O)N([C@H](C)CO)C[C@@H]1C	none (no result: HIF act, ALR H2O2 inh, AI-2 QS mod)
CN(C)c1ccc(NC(=O)COC(=O)CNC(=O)c2cccs2)cc1	ALR H2O2 inh 95.9 (no result: HIF act, AI-2 QS mod)
Cc1ccc2c(c1)[C@H]1[C@H](CO2)[C@H](c2ccccc2)[C@]2(C)C(=O)Nc3ccccc3C(=O)N12	Mot1-301 SUMO 341 (no result: HIF act, AI-2 QS mod)
Cc1ccc(N/N=C(\C#N)C(N)=S)cc1C	none (no result: ALR H2O2 inh)
Cc1ccc(NC(=O)COC(=O)c2cc(Cl)ccc2[N+](=O)[O-])cc1	AI-2 QS mod -92 (no result: ALR H2O2 inh)
COC(=O)c1c(C(=O)OC)c(-c2ccc(Cl)c(Cl)c2)n2c1CCC2	none
C[C@@]12C(=O)Nc3cc(F)ccc3C(=O)N1[C@H]1c3cc(Br)ccc3OC[C@@H]1[C@@H]2c1ccccc1	none (no result: HIF act, AI-2 QS mod)
Cc1ccc(C)c(OCC(=O)O/N=C(\N)c2cccc([N+](=O)[O-])c2)c1	HIF act 114
COc1ccc(/C=C/C(=O)NC(=S)NNC(=O)c2cc(OC)c(OC)c(OC)c2)cc1OC	none
O=C(Cc1coc2cc(O)ccc12)NNC(=O)c1ccc(Br)s1	ALR H2O2 inh 99 (no result: HIF act, AI-2 QS mod)
CCOC(=O)c1cc(-c2ccc(C)o2)nn1CCC#N	Mot1-301 SUMO 347
CN(CC(=O)N1CCOCC1)C(=O)CSc1nc2ccccc2s1	none
COc1cc(/C=C/C(=O)Nc2ccncc2)cc(OC)c1OC	ALR H2O2 inh 85.2
Cc1cccc(NC(=O)/C(C#N)=C/c2ccc(Cl)cc2)n1	none
O=NC1=C(c2c(O)[nH]c3ccccc23)CCCC1	none
CN(C)c1ccc(NC(=O)COC(=O)CCC(=O)c2ccc(F)cc2)cc1	ALR H2O2 inh 96.6
CCc1ccc(NC(=O)COC(=O)CN2C(=O)COc3ccccc32)cc1	none
COc1ccc(Br)cc1CSC(=N)N	ALR H2O2 inh 99
O=C(NCC1CCCO1)C(=O)N/N=C/c1c(F)cccc1Cl (configuration not stated)	none
O=C(CSc1nc2ccccc2[nH]1)Nc1ccc2[nH]c(=O)[nH]c2c1	ALR H2O2 inh 98 (no result: HIF act, AI-2 QS mod)
Cc1ccc(S(=O)(=O)Nc2ccccc2C(=O)N2CCCCC2)cc1	none
CCc1nc(SCC(=O)Nc2nc3c(s2)CCCC3)c2ccccc2n1	ALR H2O2 inh 99
